Over roughly 33,000 sequences, “E-score (-0.5 to 0.5)” has its median near -0.013; the highest 2% begin near 0.3. Only a selection was taken, and the highest values are over-represented in it overall.
molecular target: T1, Msn1 (UniProt P22148); assay: PBM E-score (8-mer binding enrichment) (E-score (-0.5 to 0.5)); higher = stronger / more preferred TF binding; conditions: protein concentration: 200 nM; construct: GST-full length
T1 sequence: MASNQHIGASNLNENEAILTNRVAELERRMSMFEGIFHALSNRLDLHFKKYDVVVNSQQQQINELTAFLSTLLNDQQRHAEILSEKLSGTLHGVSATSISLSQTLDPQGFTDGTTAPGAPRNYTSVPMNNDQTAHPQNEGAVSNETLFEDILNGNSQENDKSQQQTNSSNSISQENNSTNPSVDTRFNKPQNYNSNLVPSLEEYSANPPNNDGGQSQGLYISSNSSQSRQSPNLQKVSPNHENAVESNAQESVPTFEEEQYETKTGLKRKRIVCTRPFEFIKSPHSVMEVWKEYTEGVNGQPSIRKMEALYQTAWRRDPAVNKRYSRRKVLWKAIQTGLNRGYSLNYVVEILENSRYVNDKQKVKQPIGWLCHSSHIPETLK
Outline: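 Each ungapped eight-base word and its reverse complement, pooled, received an E-score from the Universal PBM Analysis Suite. Underlying scans, normalised with masliner, recorded fluorescent anti-GST bound to GST-tagged yeast transcription factors. These were applied at about 100-200 nM to universal all-10-mer Agilent arrays double-stranded by primer extension.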

Going from AAGGGCGG to CCGAACCC, the “PBM E-score” value rises from -0.21 to -0.146.

Going from CATTGCAC to ATAACGAT, the “PBM E-score” value falls from 0.0641 to -0.192.

First: ATAATGTA
Second: CTAATGTA
The “PBM E-score” value of the first is lower: 0.139 for the first, 0.143 for the second.

Going from CTAATGTC to CTAATGAC, the “PBM E-score” value falls from 0.378 to -0.12.

Going from ATAATGTC to ATAATGTG, the “PBM E-score” value falls from 0.427 to -0.0687.

Going from AATCCTTC to AACCCGTT, the “PBM E-score” value falls from -0.0471 to -0.0539.

Compared with ACGAGCGT, CTTCGTCC is higher in “PBM E-score” value: -0.173 for the first, -0.0108 for the second.

First: ATTCGTCG
Second: ATTCGTCC
The “PBM E-score” value of the first is lower: 0.0922 for the first, 0.323 for the second.

Going from CAACGACA to CCACGACA, the “PBM E-score” value falls from 0.307 to 0.179.

Compared with CAACGACC, ATACGACA is higher in “PBM E-score” value: -0.156 for the first, 0.133 for the second.

Going from ACACGACA to TCACGACA, the “PBM E-score” value rises from 0.225 to 0.322.

First: CGACGACA
Second: CTACGACA
The “PBM E-score” value of the first is lower: 0.17 for the first, 0.311 for the second.

First: GCACGACA
Second: CAACGACG
The “PBM E-score” value of the first is lower: -0.045 for the first, -0.0172 for the second.

Going from CTACGACC to GTACGACA, the “PBM E-score” value rises from -0.119 to 0.345.

First: AAAACGCC
Second: GCTGCGCC
The “PBM E-score” value of the first is higher: 0.045 for the first, -0.192 for the second.

Compared with CAAAGTGC, CGCGCCCG is lower in “PBM E-score” value: 0.0233 for the first, -0.0907 for the second.

First: ACTAGACG
Second: CCTTGCCG
The “PBM E-score” value of the first is higher: 0.112 for the first, -0.0395 for the second.

Compared with AAAGATCC, AGAGATCG is higher in “PBM E-score” value: -0.12 for the first, -0.0703 for the second.

First: CTACGAAC
Second: GTACGAAA
The “PBM E-score” value of the first is lower: 0.0953 for the first, 0.249 for the second.

Going from GTACGAAC to GCACCCAC, the “PBM E-score” value falls from 0.311 to -0.091.

Going from CCTACCAA to CAAGATGG, the “PBM E-score” value falls from 0.133 to -0.0978.

First: AGAACAAT
Second: TTTACAAA
The “PBM E-score” value of the first is lower: 0.0106 for the first, 0.12 for the second.

First: CGTACAAG
Second: TGTACACA
The “PBM E-score” value of the first is lower: 0.0872 for the first, 0.279 for the second.

First: AGAACAAA
Second: GGTACAAC
The “PBM E-score” value of the first is higher: 0.303 for the first, 0.188 for the second.

Compared with CGTACAAA, CGTACAAC is lower in “PBM E-score” value: 0.356 for the first, 0.093 for the second.

Compared with TGTACAAA, AGAACAAG is lower in “PBM E-score” value: 0.392 for the first, 0.151 for the second.

Going from GGTACAAA to GTTACAAA, the “PBM E-score” value falls from 0.456 to 0.158.

Going from TAAAGTGA to GATTGTGA, the “PBM E-score” value rises from 0.0769 to 0.0853.

Going from CTAAATGC to GCGGGCAC, the “PBM E-score” value falls from 0.035 to -0.0424.

Going from CTCAACGC to AGTACAAA, the “PBM E-score” value rises from -0.267 to 0.44.

First: TATACAAA
Second: GATACAAA
The “PBM E-score” value of the first is lower: 0.183 for the first, 0.313 for the second.

Going from AGTACAAG to GGTACATA, the “PBM E-score” value rises from 0.251 to 0.341.

First: AGTACAAT
Second: CGTACATA
The “PBM E-score” value of the first is lower: 0.29 for the first, 0.296 for the second.

Going from AGTACATA to GATACAAC, the “PBM E-score” value falls from 0.221 to 0.212.

Compared with GATGTCTA, AATGTCTC is higher in “PBM E-score” value: 0.239 for the first, 0.463 for the second.

Going from CATGTCTA to AATGTGTC, the “PBM E-score” value rises from 0.268 to 0.3.

Compared with CATGTCTC, CATGTGTC is lower in “PBM E-score” value: 0.343 for the first, 0.298 for the second.

Going from CAGGTCTC to AATGTCTG, the “PBM E-score” value rises from -0.00322 to 0.436.

Going from AATGTTTC to AGTGTCTG, the “PBM E-score” value rises from 0.105 to 0.154.

Compared with ACTGTCTG, AATGTCTA is higher in “PBM E-score” value: 0.079 for the first, 0.454 for the second.

First: AGAAGCGG
Second: AAAACCAG
The “PBM E-score” value of the first is lower: -0.101 for the first, 0.152 for the second.

Compared with CGTAAGGA, ACCATGGG is lower in “PBM E-score” value: -0.0491 for the first, -0.161 for the second.

Compared with GCCTATAA, TACCCGTA is lower in “PBM E-score” value: 0.0368 for the first, -0.0437 for the second.

First: ATTTGCGC
Second: CACCTGAG
The “PBM E-score” value of the first is higher: 0.104 for the first, -0.0701 for the second.

Going from ACATATGT to ATAGGGCC, the “PBM E-score” value falls from 0.28 to -0.158.

First: CGTGGACA
Second: AGTGGACA
The “PBM E-score” value of the first is higher: 0.408 for the first, 0.389 for the second.

Going from GGTGGAGA to CGTGGAAA, the “PBM E-score” value rises from -0.396 to 0.0488.

Compared with AGTGGACC, CGTGGACC is higher in “PBM E-score” value: -0.0955 for the first, -0.0578 for the second.

Compared with GGTGGACA, GGTGGATA is lower in “PBM E-score” value: 0.325 for the first, 0.0155 for the second.

First: AGTGGACG
Second: GGATTTCA
The “PBM E-score” value of the first is higher: 0.212 for the first, 0.0863 for the second.

First: CCTGATAC
Second: AGTAAAAC
The “PBM E-score” value of the first is higher: 0.12 for the first, -0.0534 for the second.

Going from AGCAAAGC to ATTGAGAG, the “PBM E-score” value rises from -0.143 to -0.0651.

Going from CAGCAAAA to CCGATTGC, the “PBM E-score” value rises from 0.0953 to 0.104.

First: ACGGACAC
Second: ACGGACAG
The “PBM E-score” value of the first is higher: 0.344 for the first, 0.175 for the second.

First: ACGGACCC
Second: ACGGACAT
The “PBM E-score” value of the first is lower: -0.221 for the first, 0.473 for the second.

First: ACGGACTC
Second: ACGGACCT
The “PBM E-score” value of the first is lower: 0.00234 for the first, 0.0608 for the second.

First: AAGCGGAC
Second: ACTTCCAG
The “PBM E-score” value of the first is higher: 0.014 for the first, -0.219 for the second.

First: TGAACTCA
Second: GCCTTTCA
The “PBM E-score” value of the first is higher: 0.0356 for the first, -0.179 for the second.

Going from ATCCCACA to ATCCCACG, the “PBM E-score” value rises from -0.141 to -0.0996.

First: GTCCCACA
Second: AGCTCCAT
The “PBM E-score” value of the first is higher: 0.319 for the first, -0.251 for the second.

First: ACAAAAAT
Second: ACAACGGG
The “PBM E-score” value of the first is higher: 0.372 for the first, 0.161 for the second.

Going from ACAAACAG to ACAAACAC, the “PBM E-score” value rises from 0.276 to 0.337.

First: TCAACGGA
Second: ACAAAAAG
The “PBM E-score” value of the first is lower: -0.0103 for the first, 0.216 for the second.

Compared with ACAAACAA, ACAAACGC is lower in “PBM E-score” value: 0.277 for the first, 0.172 for the second.

Compared with ACAAAAAA, ACAACGGA is higher in “PBM E-score” value: 0.225 for the first, 0.304 for the second.

First: ACAAACGA
Second: ACAAACGG
The “PBM E-score” value of the first is higher: 0.331 for the first, 0.298 for the second.

Compared with CGTAGACC, ACTCGTAC is higher in “PBM E-score” value: -0.151 for the first, -0.0875 for the second.

Going from ACCGCCAG to CTCGAACC, the “PBM E-score” value rises from -0.04 to -0.0331.

Compared with AGCGGCAG, GAAATACC is higher in “PBM E-score” value: -0.149 for the first, -0.0126 for the second.

First: ACTCCTCG
Second: CCCGTCGC
The “PBM E-score” value of the first is higher: -0.00289 for the first, -0.27 for the second.

First: ACTGAGCT
Second: CCTCTCGA
The “PBM E-score” value of the first is higher: -0.0939 for the first, -0.12 for the second.

Going from GCTGCTCC to CACTGGGA, the “PBM E-score” value rises from -0.218 to 0.131.

First: AAGCAAGT
Second: GAACCGCA
The “PBM E-score” value of the first is lower: 0.00084 for the first, 0.0554 for the second.

Going from ACAAAAAC to ACAAAAGA, the “PBM E-score” value falls from 0.319 to 0.27.

First: CCAAAAAC
Second: ACAAAAGC
The “PBM E-score” value of the first is lower: 0.0933 for the first, 0.364 for the second.

Compared with ACAAAACC, CCAAAAGC is lower in “PBM E-score” value: 0.239 for the first, 0.0259 for the second.

Compared with ACTACGCA, ATATTTTC is higher in “PBM E-score” value: -0.18 for the first, 0.226 for the second.

Going from CCTCGAAG to GGGGTGCA, the “PBM E-score” value falls from 0.0737 to -0.0694.

First: CGGACACC
Second: CGGACACA
The “PBM E-score” value of the first is lower: 0.112 for the first, 0.371 for the second.

First: CTGACACA
Second: CAGACACG
The “PBM E-score” value of the first is lower: 0.0572 for the first, 0.147 for the second.

Compared with CAGACACA, CGGACACG is higher in “PBM E-score” value: 0.28 for the first, 0.338 for the second.

Going from CCTTTCGC to GCTATGAA, the “PBM E-score” value rises from -0.146 to -0.00947.

First: CCGGCCGA
Second: GCGGCCGA
The “PBM E-score” value of the first is higher: 0.106 for the first, -0.0302 for the second.

Going from TCGGCCGA to AAGCGCTC, the “PBM E-score” value falls from 0.31 to -0.0777.

Compared with AAGCGCTT, AAGCGCTA is lower in “PBM E-score” value: 0.312 for the first, -0.0275 for the second.

First: CCTTAATC
Second: ACGCAAGA
The “PBM E-score” value of the first is lower: -0.105 for the first, 0.0419 for the second.
